Screening results from PubChem BioAssay.
An excerpt weighted towards active compounds, which were near 3.2% of everything screened.
AmpC detergent: qHTS Inhibitors of AmpC Beta-Lactamase (assay with detergent). P00811. AmpC hydrolysis of nitrocefin, absorbance 480 nm, 0.01% Triton. Potency, µM (doses to about 114 µM), inactives show top-dose activity change, negative = inhibition, hits mostly inhibitors. 370,000 compounds, 0.041% hits. AID 485294, 2010;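 further: 0% = no-compound wells and -100% = no-enzyme wells; nearly all actives have a fitted effect of over 25% in size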
Target sequence (P00811 whole entry, looked up): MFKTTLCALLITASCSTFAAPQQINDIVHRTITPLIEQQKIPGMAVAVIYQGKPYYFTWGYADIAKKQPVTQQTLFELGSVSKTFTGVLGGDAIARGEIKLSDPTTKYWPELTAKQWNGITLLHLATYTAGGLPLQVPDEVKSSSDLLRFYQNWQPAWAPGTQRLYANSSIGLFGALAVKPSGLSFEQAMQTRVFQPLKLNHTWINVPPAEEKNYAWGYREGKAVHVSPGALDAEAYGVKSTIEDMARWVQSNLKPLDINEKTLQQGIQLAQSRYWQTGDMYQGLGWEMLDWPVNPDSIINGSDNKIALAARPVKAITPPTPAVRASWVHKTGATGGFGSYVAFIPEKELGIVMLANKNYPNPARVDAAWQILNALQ
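AmpC (5.3 nM in the dispensed reagent) in 20 mM phosphate pH 7.0 with 0.01% (detergent screen) or 0.0001% Triton X-100 was preincubated with compounds for 15 min at room temperature. Nitrocefin was then added from an 800 uM solution, and hydrolysis was followed at 480 nm.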
RE007 growth inh: qHTS Assay for Inhibitors of the HIV-1 protein Vpr | S. pombe RE007 Vpr strain, BacTiter-Glo ATP luminescence, 24 h | Potency, µM (highest dose often 92.2 µM), inactives show top-dose activity change, negative = less growth, actives largely listed as inhibitors | 360,000 compounds, 0.21% hits | AID 651644, 2012; active means well fitted falling curve with a large enough effect; inconclusive means small, poorly fitted or top-dose-only effect; inactive means no such curve, though single readings can be large or run the other way; further: nearly all actives have a fitted effect of over 50% in size
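Fission yeast strain RE007, carrying one chromosomally integrated HIV-1 vpr copy, was seeded at OD 0.01 in PMG+AL medium with 23 nL pinned compound. After 24 h at 30 °C and 99% humidity, viability was read by BacTiter-Glo luminescence.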
AMA1 RON2 block: qHTS for Inhibitors of AMA1-RON; Towards Development of Antimalarial Drug Lead: Primary Screen; Plasmodium falciparum AMA1 (3D7) - RON2 peptide interaction; AlphaScreen AMA1-biotinylated RON2 peptide binding; Potency, µM (titrated, usually from 58.2 µM), for the others: at the top dose activity change, negative = inhibition, most hits filed as inhibitors; 360,000 compounds, 0.2% hits; AID 720542, 2013;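 further: 0% = vehicle wells and -100% = peptide control; nearly all actives have a fitted effect of over 45% in size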
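AMA1 (3D7) with his tag at 25 nM final met compounds first, then biotinylated RON2 peptide at 25 nM; detection used donor plus acceptor beads, 10 µg/mL apiece, read by AlphaScreen after 30 min at room temperature.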
Sm TGR inh: qHTS Assay for the Inhibitors of Schistosoma Mansoni Peroxiredoxins. purified TGR, DTNB reduction, TNB absorbance 405 nm. Potency, µM (highest dose often 114 µM), inactives show at the top dose activity change, negative = inhibition, hits mostly inhibitors. 360,000 compounds, 3% hits. AID 485364, 2010; further: nearly all actives have a fitted effect of over 60% in size
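TGR 20 nM + NADPH 100 uM (dispensed conc.), cpd preinc 15 min RT; start with NADPH (500 uM addition) then DTNB (15 mM addition). Kinetic TNB absorbance, 405 nm filter. Four-parameter Hill fit across titration.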
AmpC no deterg: qHTS Inhibitors of AmpC Beta-Lactamase (assay without detergent) | P00811 | AmpC nitrocefin hydrolysis, absorbance 480 nm, 0.0001% Triton | Potency, µM (series often up to 57.1 µM), for inactives: at the highest dose activity change, negative = inhibition, actives largely listed as inhibitors | 330,000 compounds, 0.52% hits | AID 485341, 2010;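 further: plate controls were no compound for no effect and no enzyme for full effect; nearly all actives have a fitted effect of over 20% in size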
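AmpC (5.3 nM in the dispensed reagent) in 20 mM phosphate pH 7.0 with 0.01% (detergent screen) or 0.0001% Triton X-100 was preincubated with compounds for 15 min at room temperature. Nitrocefin was then added from an 800 uM solution, and hydrolysis was followed at 480 nm.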
* hit, by the source's call; [ ] = another dose, or the depositor's remark. Unless noted, the call rests on the fitted dose curve; in most records, active means well fitted curve in the direction sought with a large enough effect; inconclusive means small, poorly fitted or top-dose-only effect, or another doubt; inactive means no such curve, though single readings can be large; an effect the other way counts as inactive or inconclusive. Unless noted, on the % scale 0 is the no-effect control and ±100 the full control effect; potency means the concentration at half of the fitted maximal effect.

Screening CC1CCN(C(c2ccc(N(C)C)cc2)c2nnnn2C(C)(C)C)CC1 (stereo unspecified) returned AmpC detergent inconclusive, RE007 growth inh -2%, AMA1 RON2 block inconclusive, Sm TGR inh 5.6µM* and AmpC no deterg 40%.
`O=C(OCc1cc2ccccc2[nH]c1=O)c1ccco1` gave AmpC detergent -7%, RE007 growth inh -4%, AMA1 RON2 block 0%, Sm TGR inh -24% and AmpC no deterg -11%.
`CCOc1ccc(NC(=O)c2sc3nc4n(c(=O)c3c2C)CCCC4)cc1` gave AmpC detergent 3% and Sm TGR inh 32µM*.
`CCOC(=O)c1[nH]c(C)c(CCC(=O)NC(C)c2ccccc2)c1C` (stereo unspecified) gave AmpC detergent 23% and Sm TGR inh -8%.
Screening CC(=O)c1ccc(NC(=S)Nc2ccc3cn[nH]c3c2)cc1 returned AmpC detergent -7%, RE007 growth inh -8%, AMA1 RON2 block 16%, Sm TGR inh 20µM* and AmpC no deterg -34%.
O=[N+]([O-])c1ccc(C(c2sc3nc(-c4ccco4)nn3c2O)N2CCN(Cc3ccccc3)CC2)cc1 (stereo unspecified) was read as AmpC detergent 0% and Sm TGR inh -12%.
Screening CCOc1ccc(CCNC(=O)Cn2c(=O)c3cccn3c3ccc(F)cc32)cc1OCC returned AmpC detergent 13% and Sm TGR inh -1%.
`O=c1c(-c2ccco2)[n+]([O-])c2ccccc2n1OCc1ccccc1[N+](=O)[O-]` gave AmpC detergent 2%, RE007 growth inh -10%, AMA1 RON2 block -5%, Sm TGR inh 16µM* and AmpC no deterg -23%.
Screening CC(=O)N1CCc2cc(C(=O)CN3CCN(c4ccccn4)CC3)ccc21 returned AmpC detergent 12%, RE007 growth inh -14%, AMA1 RON2 block -4%, Sm TGR inh 35µM* and AmpC no deterg 10%.
`COc1ccc2c(c1)c(=O)c(C(=O)c1ccc(F)cc1)cn2CC(=O)Nc1ccc(F)cc1` gave AmpC detergent inconclusive, RE007 growth inh 15%, AMA1 RON2 block 0%, Sm TGR inh -4% and AmpC no deterg -59%.
CC(=O)OCC1=C(C(=O)O)N2C(=O)C(NC(=O)c3ccc(COc4ccc(Cl)cc4)o3)C2SC1 (stereo unspecified) was read as AmpC detergent -3%, RE007 growth inh 7%, AMA1 RON2 block 2%, Sm TGR inh 22µM* and AmpC no deterg -9%.
Screening O=C1c2ccccc2C(Nc2ccc3c(c2)OCCO3)N1Cc1ccc2c(c1)OCO2 (stereo unspecified) returned AmpC detergent inconclusive, RE007 growth inh 7%, AMA1 RON2 block inconclusive, Sm TGR inh -25% and AmpC no deterg 10µM*.
`O=C1NC(=Nc2ccc(O)cc2)S/C1=C\C=C\c1ccco1` gave AmpC detergent 2%, RE007 growth inh 3%, AMA1 RON2 block -10%, Sm TGR inh 14µM* and AmpC no deterg 18µM*.
CC(C)c1onc(C(=O)Nc2cccc(O)c2)c1[N+](=O)[O-] was read as AmpC detergent -5%, RE007 growth inh 0%, AMA1 RON2 block 22%, Sm TGR inh inconclusive and AmpC no deterg -16%.
Screening CC(C)Cc1cc(C(=O)NCc2ccc(Cl)cc2)no1 returned AmpC detergent 19% and Sm TGR inh 2%.
`CN(C)S(=O)(=O)c1ccc(C(=O)Oc2cc(=O)[nH]c3ccccc23)cc1` gave AmpC detergent -16%, RE007 growth inh -2%, AMA1 RON2 block -13%, Sm TGR inh 20µM* and AmpC no deterg -5%.
Screening O=C(NCc1ccco1)c1cccc(S(=O)(=O)N2CCCC2)c1 returned AmpC detergent -6%, RE007 growth inh -18%, AMA1 RON2 block 21%, Sm TGR inh 50µM* and AmpC no deterg 12%.
`COC(=O)C(CC(=O)c1ccc(Br)cc1)n1cccn1` (stereo unspecified) gave AmpC detergent -11%, RE007 growth inh inconclusive, AMA1 RON2 block 0%, Sm TGR inh 4.5µM* and AmpC no deterg -4%.
